The inhibition is the drop in the measured response relative to a control, in per cent.

In experiment [1] the target is Fibroblast growth factor receptor 4 (Homo sapiens) (UniProt P22455). The following applies: at 1 µM.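 Further: reported figure is the averaged percent inhibition of FGFR4, from the GSK PKIS kinase screening panel.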
The target of experiment [2] is Tyrosine-protein kinase Fgr (Homo sapiens) (UniProt P09769). Conditions: at 0.1 µM.
For experiment [3] the target is unchanged. The following applies: at 1 µM.
The target of experiment [4] is Vascular endothelial growth factor receptor 1 (Homo sapiens) (UniProt P17948). Conditions: at 0.1 µM.
Chain of Vascular endothelial growth factor receptor 1 (Homo sapiens) (P17948 whole entry): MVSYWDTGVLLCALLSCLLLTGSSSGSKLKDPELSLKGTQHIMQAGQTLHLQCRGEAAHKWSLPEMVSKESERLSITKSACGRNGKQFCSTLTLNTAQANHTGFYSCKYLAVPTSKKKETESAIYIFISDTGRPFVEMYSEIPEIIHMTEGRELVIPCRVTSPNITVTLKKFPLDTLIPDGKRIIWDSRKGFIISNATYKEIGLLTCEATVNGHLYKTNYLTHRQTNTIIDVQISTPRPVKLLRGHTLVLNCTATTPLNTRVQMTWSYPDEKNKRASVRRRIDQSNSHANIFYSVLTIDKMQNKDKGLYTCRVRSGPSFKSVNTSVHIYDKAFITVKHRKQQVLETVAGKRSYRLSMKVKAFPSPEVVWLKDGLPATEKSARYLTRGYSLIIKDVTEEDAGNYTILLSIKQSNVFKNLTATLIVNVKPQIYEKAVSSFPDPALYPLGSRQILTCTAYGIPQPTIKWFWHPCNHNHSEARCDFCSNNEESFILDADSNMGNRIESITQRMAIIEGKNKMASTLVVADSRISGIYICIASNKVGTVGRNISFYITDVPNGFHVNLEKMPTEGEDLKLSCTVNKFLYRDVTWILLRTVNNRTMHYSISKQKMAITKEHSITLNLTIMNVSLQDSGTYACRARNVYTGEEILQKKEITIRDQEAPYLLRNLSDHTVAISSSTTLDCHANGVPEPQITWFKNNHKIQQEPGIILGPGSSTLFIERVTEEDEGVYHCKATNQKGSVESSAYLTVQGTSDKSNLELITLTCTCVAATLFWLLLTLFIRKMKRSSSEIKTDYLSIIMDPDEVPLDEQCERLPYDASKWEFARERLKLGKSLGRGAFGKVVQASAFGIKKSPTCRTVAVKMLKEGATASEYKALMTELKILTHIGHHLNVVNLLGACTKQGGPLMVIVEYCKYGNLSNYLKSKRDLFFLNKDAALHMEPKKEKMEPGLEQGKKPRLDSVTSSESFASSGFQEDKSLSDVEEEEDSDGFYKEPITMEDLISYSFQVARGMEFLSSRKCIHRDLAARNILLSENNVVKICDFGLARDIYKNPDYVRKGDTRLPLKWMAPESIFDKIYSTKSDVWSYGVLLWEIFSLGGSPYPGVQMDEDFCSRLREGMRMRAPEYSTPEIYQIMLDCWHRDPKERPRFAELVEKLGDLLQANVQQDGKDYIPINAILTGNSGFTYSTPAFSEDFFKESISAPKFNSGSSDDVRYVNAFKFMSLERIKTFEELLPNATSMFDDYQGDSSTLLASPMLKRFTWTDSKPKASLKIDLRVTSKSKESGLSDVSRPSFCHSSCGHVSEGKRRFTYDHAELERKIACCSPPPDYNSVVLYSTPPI
The target is the same in experiment [5]. The following applies: at 1 µM.
The target in experiment [6] is Receptor-type tyrosine-protein kinase FLT3 (Homo sapiens) (UniProt P36888). The following applies: at 0.1 µM.
Experiment [7] has the same target. Conditions: at 1 µM.
The subject of experiment [8] is T1, Receptor-type tyrosine-protein kinase FLT3 (Homo sapiens), P36888 [D835Y].
T1 sequence (whole entry): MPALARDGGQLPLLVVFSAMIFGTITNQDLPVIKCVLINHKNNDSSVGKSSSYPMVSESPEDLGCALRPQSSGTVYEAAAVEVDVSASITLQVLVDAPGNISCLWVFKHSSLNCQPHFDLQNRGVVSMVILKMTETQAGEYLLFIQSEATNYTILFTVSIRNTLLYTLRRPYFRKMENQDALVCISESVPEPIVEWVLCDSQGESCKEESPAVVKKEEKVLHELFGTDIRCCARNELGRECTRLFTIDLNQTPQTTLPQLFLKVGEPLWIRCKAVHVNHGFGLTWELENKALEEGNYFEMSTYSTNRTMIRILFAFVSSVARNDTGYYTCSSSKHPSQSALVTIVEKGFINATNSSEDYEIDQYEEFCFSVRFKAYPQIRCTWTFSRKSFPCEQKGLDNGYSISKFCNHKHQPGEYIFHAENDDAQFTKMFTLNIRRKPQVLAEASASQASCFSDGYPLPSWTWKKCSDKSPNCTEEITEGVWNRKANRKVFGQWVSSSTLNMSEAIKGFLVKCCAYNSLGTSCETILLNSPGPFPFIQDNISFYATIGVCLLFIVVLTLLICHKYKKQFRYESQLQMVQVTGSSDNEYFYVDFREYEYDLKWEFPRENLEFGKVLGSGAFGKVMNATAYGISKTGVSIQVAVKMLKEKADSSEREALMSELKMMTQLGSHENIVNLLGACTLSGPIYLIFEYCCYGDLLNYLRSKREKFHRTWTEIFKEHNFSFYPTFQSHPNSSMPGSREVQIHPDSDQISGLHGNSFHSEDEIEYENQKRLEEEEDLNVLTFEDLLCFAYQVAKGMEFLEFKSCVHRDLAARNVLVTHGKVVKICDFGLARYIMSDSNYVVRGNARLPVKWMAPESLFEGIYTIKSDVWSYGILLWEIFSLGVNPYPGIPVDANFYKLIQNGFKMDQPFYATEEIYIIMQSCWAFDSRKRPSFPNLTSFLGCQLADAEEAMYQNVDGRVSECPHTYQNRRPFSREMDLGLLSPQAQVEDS
The following applies: at 0.1 µM.

Experiment [9] deals with Non-receptor tyrosine-protein kinase TYK2 (Homo sapiens) (UniProt P29597). The following applies: at 1 µM.
In experiment [10] the target is T2, Tyrosine-protein kinase receptor TYRO3 (Homo sapiens) (UniProt Q06418).
T2 sequence (whole entry): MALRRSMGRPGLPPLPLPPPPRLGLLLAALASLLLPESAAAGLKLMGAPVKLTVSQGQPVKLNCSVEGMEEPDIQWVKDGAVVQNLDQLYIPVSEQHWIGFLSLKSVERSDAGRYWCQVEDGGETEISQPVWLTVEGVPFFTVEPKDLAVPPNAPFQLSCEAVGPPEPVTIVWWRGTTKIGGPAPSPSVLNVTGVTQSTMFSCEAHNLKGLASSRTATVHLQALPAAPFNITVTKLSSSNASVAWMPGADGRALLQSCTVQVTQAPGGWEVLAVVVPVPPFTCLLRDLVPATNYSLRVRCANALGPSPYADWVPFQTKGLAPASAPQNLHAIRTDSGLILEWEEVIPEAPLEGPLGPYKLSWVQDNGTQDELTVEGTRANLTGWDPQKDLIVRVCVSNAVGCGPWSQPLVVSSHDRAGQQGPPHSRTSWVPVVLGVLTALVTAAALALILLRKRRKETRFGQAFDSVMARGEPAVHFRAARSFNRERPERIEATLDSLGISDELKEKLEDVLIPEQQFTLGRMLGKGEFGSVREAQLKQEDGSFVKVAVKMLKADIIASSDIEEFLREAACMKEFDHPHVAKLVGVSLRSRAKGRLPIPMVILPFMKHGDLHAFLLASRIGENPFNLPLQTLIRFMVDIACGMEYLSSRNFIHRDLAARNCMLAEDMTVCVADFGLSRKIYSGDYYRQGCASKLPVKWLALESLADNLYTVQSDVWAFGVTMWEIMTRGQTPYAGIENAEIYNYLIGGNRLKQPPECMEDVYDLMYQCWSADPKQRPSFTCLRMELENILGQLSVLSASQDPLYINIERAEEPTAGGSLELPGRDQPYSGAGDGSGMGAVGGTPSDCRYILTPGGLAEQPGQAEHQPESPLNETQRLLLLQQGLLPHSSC
Conditions: at 0.1 µM.

Experiment [11] concerns the target T2, Tyrosine-protein kinase receptor TYRO3 (Homo sapiens). Conditions: at 1 µM.
In experiment [12] the target is Tyrosine-protein kinase Yes (Homo sapiens) (UniProt P07947). The following applies: at 0.1 µM.
Chain of Tyrosine-protein kinase Yes (Homo sapiens) (P07947 2-543 limits assumed): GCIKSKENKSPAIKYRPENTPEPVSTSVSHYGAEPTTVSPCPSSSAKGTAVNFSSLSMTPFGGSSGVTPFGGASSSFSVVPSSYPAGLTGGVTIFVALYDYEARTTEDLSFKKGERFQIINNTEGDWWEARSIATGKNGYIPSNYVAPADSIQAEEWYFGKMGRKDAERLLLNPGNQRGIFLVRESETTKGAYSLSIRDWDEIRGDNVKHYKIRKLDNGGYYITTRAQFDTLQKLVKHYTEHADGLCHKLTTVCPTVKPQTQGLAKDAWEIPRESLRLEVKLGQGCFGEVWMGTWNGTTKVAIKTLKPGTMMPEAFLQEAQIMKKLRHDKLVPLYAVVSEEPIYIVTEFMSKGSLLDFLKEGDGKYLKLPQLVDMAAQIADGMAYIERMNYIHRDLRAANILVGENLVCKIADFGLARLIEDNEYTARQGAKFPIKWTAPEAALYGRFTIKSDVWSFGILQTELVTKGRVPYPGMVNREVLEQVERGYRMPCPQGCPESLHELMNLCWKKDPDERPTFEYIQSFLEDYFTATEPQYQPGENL
For experiment [13] the target is unchanged. Conditions: at 1 µM.
Experiment [14] addresses T3, Tyrosine-protein kinase ZAP-70 (Homo sapiens) (UniProt P43403).
T3 sequence (whole entry): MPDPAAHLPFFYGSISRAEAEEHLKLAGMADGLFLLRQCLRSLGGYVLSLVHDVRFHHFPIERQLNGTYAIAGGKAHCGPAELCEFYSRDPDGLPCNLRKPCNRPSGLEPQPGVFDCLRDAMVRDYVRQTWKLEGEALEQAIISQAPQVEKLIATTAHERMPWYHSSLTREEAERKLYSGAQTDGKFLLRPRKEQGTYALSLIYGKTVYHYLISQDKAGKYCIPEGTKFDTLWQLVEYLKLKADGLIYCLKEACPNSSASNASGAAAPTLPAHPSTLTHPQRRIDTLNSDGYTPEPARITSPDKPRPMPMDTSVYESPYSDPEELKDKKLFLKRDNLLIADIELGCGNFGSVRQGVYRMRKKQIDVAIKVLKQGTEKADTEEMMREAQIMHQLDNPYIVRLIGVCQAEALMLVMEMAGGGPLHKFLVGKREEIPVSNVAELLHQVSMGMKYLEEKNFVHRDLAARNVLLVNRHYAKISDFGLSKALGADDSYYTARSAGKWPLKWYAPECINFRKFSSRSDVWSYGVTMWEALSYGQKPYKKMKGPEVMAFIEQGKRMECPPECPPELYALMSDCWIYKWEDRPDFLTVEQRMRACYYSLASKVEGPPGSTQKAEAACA
Conditions: at 0.1 µM.

For experiment [15], the target named is T3, Tyrosine-protein kinase ZAP-70 (Homo sapiens). The following applies: at 1 µM.
In experiment [16] the target is Serine/threonine-protein kinase B-raf (Homo sapiens) (UniProt P15056). Conditions: at 0.1 µM.
Chain of Serine/threonine-protein kinase B-raf (Homo sapiens) (P15056 whole entry): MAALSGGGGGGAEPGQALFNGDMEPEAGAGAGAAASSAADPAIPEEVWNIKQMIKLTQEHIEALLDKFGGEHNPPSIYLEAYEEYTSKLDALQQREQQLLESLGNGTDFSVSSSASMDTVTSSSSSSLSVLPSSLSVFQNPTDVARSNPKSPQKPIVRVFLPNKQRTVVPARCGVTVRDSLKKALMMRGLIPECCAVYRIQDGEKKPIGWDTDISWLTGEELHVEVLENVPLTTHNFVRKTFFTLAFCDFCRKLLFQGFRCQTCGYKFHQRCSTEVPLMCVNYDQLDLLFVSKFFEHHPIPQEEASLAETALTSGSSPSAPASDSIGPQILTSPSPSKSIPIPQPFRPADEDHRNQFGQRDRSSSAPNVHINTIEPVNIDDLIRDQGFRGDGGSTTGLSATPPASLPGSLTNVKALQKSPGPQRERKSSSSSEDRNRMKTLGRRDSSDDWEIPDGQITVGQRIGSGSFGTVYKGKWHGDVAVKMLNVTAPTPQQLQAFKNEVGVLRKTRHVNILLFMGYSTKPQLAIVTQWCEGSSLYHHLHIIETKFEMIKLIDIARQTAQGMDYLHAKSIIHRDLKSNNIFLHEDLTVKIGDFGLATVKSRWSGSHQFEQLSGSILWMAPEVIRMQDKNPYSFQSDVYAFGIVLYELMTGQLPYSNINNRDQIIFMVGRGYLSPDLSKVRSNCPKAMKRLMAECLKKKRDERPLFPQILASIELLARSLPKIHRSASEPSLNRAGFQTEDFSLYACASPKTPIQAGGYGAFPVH
Experiment [17] shares this target. The following applies: at 1 µM.
For experiment [18], the system named is Serine/threonine-protein kinase B-raf (Homo sapiens), P15056 [V600E]. The following applies: at 0.1 µM.
Chain of Serine/threonine-protein kinase B-raf (Homo sapiens), P15056 [V600E] (P15056 whole entry V600E): as the sequence (P15056 whole entry) above, with V600E counted along it
Experiment [19] has the same test system. Conditions: at 1 µM.
Experiment [20] addresses RAF proto-oncogene serine/threonine-protein kinase (Homo sapiens) (UniProt P04049). Conditions: at 0.1 µM.

Chain of RAF proto-oncogene serine/threonine-protein kinase (Homo sapiens) (P04049 whole entry): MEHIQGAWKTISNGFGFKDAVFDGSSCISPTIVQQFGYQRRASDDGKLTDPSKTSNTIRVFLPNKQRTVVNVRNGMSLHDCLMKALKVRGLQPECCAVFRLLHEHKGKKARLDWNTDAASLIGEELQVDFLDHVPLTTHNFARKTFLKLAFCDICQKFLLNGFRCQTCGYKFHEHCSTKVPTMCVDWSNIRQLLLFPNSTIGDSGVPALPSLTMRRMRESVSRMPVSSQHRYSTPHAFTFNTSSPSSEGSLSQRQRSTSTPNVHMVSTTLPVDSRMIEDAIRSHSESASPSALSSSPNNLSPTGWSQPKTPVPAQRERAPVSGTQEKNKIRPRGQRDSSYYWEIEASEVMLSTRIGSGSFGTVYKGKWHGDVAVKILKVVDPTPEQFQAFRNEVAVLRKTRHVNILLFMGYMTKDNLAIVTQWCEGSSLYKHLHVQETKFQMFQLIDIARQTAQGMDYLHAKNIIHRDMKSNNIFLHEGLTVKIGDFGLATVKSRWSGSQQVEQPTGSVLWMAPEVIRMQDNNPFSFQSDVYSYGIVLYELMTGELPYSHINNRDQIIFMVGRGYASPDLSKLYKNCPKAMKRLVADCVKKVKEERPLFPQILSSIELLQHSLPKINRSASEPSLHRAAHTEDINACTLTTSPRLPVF
Chain of Fibroblast growth factor receptor 4 (Homo sapiens) (P22455 22-802 limits assumed): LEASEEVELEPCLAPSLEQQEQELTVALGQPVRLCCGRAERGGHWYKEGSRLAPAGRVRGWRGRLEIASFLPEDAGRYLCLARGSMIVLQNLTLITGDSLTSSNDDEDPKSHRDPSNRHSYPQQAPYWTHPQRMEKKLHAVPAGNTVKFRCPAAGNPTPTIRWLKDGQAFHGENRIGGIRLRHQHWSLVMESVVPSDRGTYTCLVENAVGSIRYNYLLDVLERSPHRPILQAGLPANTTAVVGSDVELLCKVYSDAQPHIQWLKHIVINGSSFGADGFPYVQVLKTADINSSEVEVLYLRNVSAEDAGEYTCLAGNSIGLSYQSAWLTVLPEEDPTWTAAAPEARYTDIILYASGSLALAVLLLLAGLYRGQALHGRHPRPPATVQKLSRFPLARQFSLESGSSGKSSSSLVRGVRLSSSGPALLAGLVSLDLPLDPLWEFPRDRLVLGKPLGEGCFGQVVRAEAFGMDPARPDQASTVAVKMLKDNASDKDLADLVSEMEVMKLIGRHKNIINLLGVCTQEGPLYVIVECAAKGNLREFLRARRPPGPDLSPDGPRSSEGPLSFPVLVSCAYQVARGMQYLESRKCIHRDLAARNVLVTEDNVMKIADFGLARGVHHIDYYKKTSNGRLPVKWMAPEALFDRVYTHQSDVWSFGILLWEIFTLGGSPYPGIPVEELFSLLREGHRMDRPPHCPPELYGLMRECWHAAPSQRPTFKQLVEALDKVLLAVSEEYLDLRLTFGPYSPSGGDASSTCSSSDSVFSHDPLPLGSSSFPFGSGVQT
Chain of Tyrosine-protein kinase Fgr (Homo sapiens) (P09769 2-529 limits assumed): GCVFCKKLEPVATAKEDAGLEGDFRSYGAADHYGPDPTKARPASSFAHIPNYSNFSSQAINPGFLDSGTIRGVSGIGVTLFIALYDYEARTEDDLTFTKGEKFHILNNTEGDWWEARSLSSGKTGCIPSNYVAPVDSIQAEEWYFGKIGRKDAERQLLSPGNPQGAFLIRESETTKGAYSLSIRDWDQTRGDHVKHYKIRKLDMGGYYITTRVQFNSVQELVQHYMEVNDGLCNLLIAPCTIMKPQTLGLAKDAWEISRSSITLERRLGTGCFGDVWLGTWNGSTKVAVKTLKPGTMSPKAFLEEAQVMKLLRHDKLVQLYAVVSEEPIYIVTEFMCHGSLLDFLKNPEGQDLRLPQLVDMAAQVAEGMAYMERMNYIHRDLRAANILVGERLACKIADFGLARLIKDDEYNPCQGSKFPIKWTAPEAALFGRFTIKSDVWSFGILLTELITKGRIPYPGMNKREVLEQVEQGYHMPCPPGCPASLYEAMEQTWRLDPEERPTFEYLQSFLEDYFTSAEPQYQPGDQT

On to `N#Cc1c(NC(=O)c2ccc(F)cc2)sc2c1CCCC2`, for which the inhibition is 1.31% in experiment [1]; 2.11% in experiment [2]; 1.83% in experiment [3]; 0.3% in experiment [4]; 1.63% in experiment [5]; -2.18% in [6]. Moreover, the inhibition was 0.66% in experiment [7]; -4.75% in experiment [8]; -1.49% in experiment [9]; 0.28% in [10]; 2.87% in experiment [11]; 0.59% in [12]. Further, the inhibition in experiment [13] worked out at 4.07%; in experiment [14], 1.26%; in experiment [15] it was 2.47%; in experiment [16] it was 1.72%; in experiment [17] it was 3.03%; in experiment [18] it was 1.04%. Moreover, the inhibition in [19] was 2.86%; in [20], -3.13%.

Turning to `CN1CCC(n2cnc(-c3ccc(F)cc3)c2-c2ccnc(N)n2)CC1`, the inhibition was 4.3% in [1]; 4.22% in experiment [2]; 8.36% in experiment [3]; -0.81% in [4]; 2.41% in experiment [5]; -0.36% in [6]. Also, the inhibition was 1.76% in experiment [7]; -8.15% in experiment [8]; -0.01% in experiment [9]; 1.97% in experiment [10]; 7.48% in experiment [11]; 2.09% in experiment [12]. For the same molecule, the inhibition in experiment [13] turned out to be 13.4%; in experiment [14] it was 1.2%; in experiment [15], 2.81%; in experiment [16], 1.83%; in [17], 5.24%; in experiment [18] it was 1.74%. For the same molecule, the inhibition is 5.35% in experiment [19] and -0.57% in experiment [20].

Regarding `N#Cc1c(NC(=O)CN2CCOCC2)sc2c1CCCC2`, the inhibition amounted to 2.81% in experiment [1]; 2.52% in experiment [2]; 4.31% in [3]; 0.23% in experiment [4]; 4.24% in experiment [5]; 1.8% in experiment [6]. The inhibition in experiment [7] is 4.78%; in experiment [8], 0.3%; in experiment [9], -0.83%; in experiment [10], 2.15%; in experiment [11], 3.91%; in [12], 3.9%. Moreover, the inhibition is 3.95% in experiment [13]; 1.13% in [14]; -1.02% in experiment [15]; 5.62% in experiment [16]; 6.96% in experiment [17]; 5.95% in experiment [18]. Besides, the values for the inhibition in [19] and in experiment [20] were 4.84% and 4.41%, respectively.

For the molecule `COc1cccc(-c2c[nH]c3c(N/N=C/c4ccncc4)ncnc23)c1`, the inhibition in experiment [1] is 2.46%; in experiment [2], 14.2%; in experiment [3] it was 54.2%; in experiment [4], 2.08%; in experiment [5], 18.4%; in [6], 6.9%. In addition, the inhibition was found to be 39% in experiment [7]; 16.4% in experiment [8]; 10.5% in experiment [9]; 7.3% in experiment [10]; 38% in experiment [11]; 19.6% in experiment [12]. Moreover, the inhibition in experiment [13] stood at 65.2%; in experiment [14], 1.26%; in experiment [15] it was 1.55%; in [16], 3.1%; in experiment [17] it was 11%; in experiment [18], 3.98%. Besides, the inhibition in experiment [19] stood at 11.2%; in experiment [20] it was 2.82%.

Turning to `COc1ccc(CNC(=O)c2ccc(-c3cc(-c4nnc(C)o4)ccc3C)cc2)cc1`, the inhibition is 3.73% in experiment [1]; 8.93% in experiment [2]; 6.92% in [3]; -0.52% in experiment [4]; -0.47% in experiment [5]; 0.57% in [6]. Moreover, the inhibition in [7] was -0.2%; in experiment [8], -2.79%; in experiment [9] it was 1.88%; in [10] it was 1.4%; in experiment [11], 4.48%; in experiment [12] it was -0.74%. Further, the inhibition in experiment [13] is 7.13%; in experiment [14], 2.69%; in [15] it was 2.94%; in [16], 0.94%; in [17], -0.29%; in [18], 1.06%. The figures for the inhibition in experiment [19] and in [20] were 1.01% and 1.48%, respectively.

On to `Nc1ncc(-c2cccc(S(N)(=O)=O)c2)c2scc(-c3ccc(F)c(Cl)c3)c12`, for which the inhibition was determined as 5.88% in [1]; 10.9% in experiment [2]; 45.8% in [3]; 4.56% in [4]; 14.9% in [5]; 1.34% in experiment [6]. Also, the inhibition was 5.98% in experiment [7]; -3.2% in experiment [8]; -2.5% in experiment [9]; 4.05% in experiment [10]; 25.1% in [11]; 11.5% in [12]. Further, the inhibition in experiment [13] was 56.4%; in [14], 1.28%; in [15] it was 2.18%; in experiment [16], 6.39%; in experiment [17], 15.3%; in experiment [18] it was 5.84%. Moreover, the inhibition in [19] was 10.1%; in [20], -0.36%.

Source of the values: ChEMBL document CHEMBL1961873, “Compounds: GSK PKIS; Assays: Nanosyn kinase panel” (2012).
